Compounds with a hit are over-represented: about 7.3% of the library has one in this group of screens.
FMDV inh = blocks foot and mouth disease virus; FMDV antiviral cell-based qHTS; Potency, µM (top dose mostly 57.9 µM), for the others: top-dose activity change, negative = inhibition, hits mostly inhibitors; actives 1.2% (n = 410,000); AID 1159524; calls by dose curve; tested in HEK293T cells; further: read-out not given here; potency means the concentration at half of the fitted maximal effect; nearly all actives have a fitted effect of over 45% in size
VACV Venus inh = vaccinia inhibition (Venus reporter) | Vaccinia virus Venus reporter expression, fluorescence | Potency, µM (top dose mostly 36.5 µM), for the others: at the top dose activity change, negative = inhibition, most hits filed as inhibitors | actives 0.46% (n = 330,000); calls by dose curve; tested in A549 cells; further: potency means the concentration at half of the fitted maximal effect; nearly all actives have a fitted effect of over 30% in size
HCV inh = blocks hepatitis C virus; Huh7.5.1 HCVcc-Cre infection, luciferase reporter, 44 h; Potency, µM (top dose mostly 41.8 µM), for inactives: at the top dose activity change, negative = inhibition, usual class: inhibitors; actives 3.4% (n = 340,000); AID 651820; active means well fitted inhibition curve with a large enough effect; inconclusive means small, poorly fitted or top-dose-only effect, or another doubt; inactive means no such curve, though single readings can be large or run the other way; further: potency means the concentration at half of the fitted maximal effect
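Whole-lifecycle infectious HCVcc-Cre system; cells 1,000/well, compound then virus (~0.5 moi) added 4 h after plating, 44 h culture. Luciferase read 15 sec following 15 min substrate incubation, room temp.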
HCMV inh = inhibitors of human cytomegalovirus. HFF cells, HCMV-luciferase reporter, 72 h; stronger effect = lower value. activity change, negative = inhibition, % at 57.5 µM. actives 4.5% (n = 410,000). AID 1259415; in the data active means activity change below about -60%; inconclusive means no clear call, values can overlap the other calls; inactive means above about -39%
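Luciferase read-out from HCMV-luciferase-infected HFFs (MOI 1 PFU/cell) 72 h post infection at 37C; compounds added after 16 h cell attachment; activity normalized between buffer-only basal and Salinomycin (10uM) inhibitor controls.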
VACV mCherry inh = vaccinia inhibition (mCherry reporter) | Vaccinia virus mCherry reporter infection, fluorescence | Potency, µM (titrated, usually from 36.5 µM), for the others: top-dose activity change, negative = inhibition, hits mostly inhibitors | actives 0.63% (n = 310,000) | AID 720579; calls by dose curve; tested in A549 cells; further: potency means the concentration at half of the fitted maximal effect; nearly all actives have a fitted effect of over 35% in size
* hit, by the source's call; i = inactive; ? = inconclusive; nt = not tested or not shown; ! = not active in a repeat; [ ] = another dose, or the depositor's remark. On the % scale 0 is the no-effect control and ±100 the full control effect.

SMILES	FMDV inh	VACV Venus inh	HCV inh	HCMV inh	VACV mCherry inh
COc1cccc(NC(=O)Cn2c(=O)n(CCCCC(=O)NCc3ccccc3Cl)c(=O)c3ccccc32)c1	-12.6%	-20.5%	nt	-12.9	?
CCNS(=O)(=O)c1ccc(Br)c(C(=O)OC(C)C(=O)NCC2CCCCC2)c1 (centres undefined)	53.1%	nt	?	3.0	nt
O=C(NCc1cccc(Cl)c1)C1CCCN(c2ncnc3c2nc2n3CCCCC2)C1 (centres undefined)	-21.9%	-4.8%	?	-66.7*	-9.0%
CC(C)CCNC(=O)C(c1ccc(O)cc1)N(Cc1cccs1)C(=O)C1COc2ccccc2O1 (centres undefined)	?	28.2µM*	12.6µM*	-93.6*	11.2µM*
CC1CCCN(c2ccc(F)cc2N)C1 (centres undefined)	-5.6%	29.9%	?	-77.6*	-17.5%
CCOCCc1nn2c(=O)cc(COC(=O)c3ccc(NC(=O)c4ccc(F)cc4)cc3)nc2s1	-18.7%	-4.1%	nt	12.0	-6.2%
CN(C)S(=O)(=O)c1cccc(-c2nn(-c3ccccc3)cc2/C=C(\C#N)c2nc3ccccc3[nH]2)c1	-8.2%	14.2%	?	21.0	15.0%
Cn1c2c(c(=O)n(C)c1=O)C(C(F)(F)F)(C(F)(F)F)N=C(c1ccc(Cl)cc1)N2	2.24µM*	?	1.58µM*	nt	?
COc1cc2c(=O)n(Cc3ccco3)c(=O)n(CC(=O)Nc3ccc(F)cc3)c2cc1OC	9.9%	-9.3%	nt	11.6	-18.3%
CCc1ccc(OCC(=O)NC(NC(=S)Nc2ccccc2OC)C(Cl)(Cl)Cl)cc1 (centres undefined)	-9.8%	-24.7%	?	-71.6*	?
CN(C)C(=O)CCc1ccc2c3c([nH]c2c1)[C@]1(C)[C@@H](C(=O)N2CCCCC2)C[C@H](CC(=O)NCCN2CCOCC2)C(=O)N1CC3	-7.7%	-5.4%	?	-19.5	nt
Cc1c(C(=O)Nc2ccc(Cc3ccncc3)cc2)cccc1[N+](=O)[O-]	-2.5%	-20.7%	-13.6%	-78.8*	-11.0%
COc1cccc(-c2nc3c(Nc4cccc(F)c4)nccc3[nH]2)c1F	nt	nt	nt	-11.8	nt
CC(=O)/C(=C/c1ccccc1)C(=O)Nc1ccccc1C	14.1µM*	?	?	-96.3*	?
COc1ccc(S(=O)(=O)NCC(=O)N(CC(=O)NCC2CCCO2)c2ccccc2C)cc1 (centres undefined)	-13.6%	-16.5%	-1.8%	22.8	nt
COc1ccc(Cn2c(=O)oc3ccc(C)cc32)cc1OC	?	nt	14.1µM*	-94.5*	nt
CCCc1nc2ccccc2c(C(=O)OCC(=O)Nc2ccc(S(=O)(=O)N3CCOCC3)cc2)c1CC	?	nt	8.91µM*	30.2	nt
COc1ccccc1CCC(=O)Nc1cccc(S(=O)(=O)N2CCCCCC2)c1	7.6%	?	10µM*	9.0	-19.1%
COc1ccc(C[C@@H]2OC3(C=CC(=O)C=C3)O[C@H]2Cc2ccc(OC)cc2)cc1	14.1µM*	10µM*	3.98µM*	nt	?
Cn1c(N)c(C(=O)COC(=O)/C=C/c2ccc(Cl)c(Cl)c2)c(=O)n(C)c1=O	-21.6%	6.5%	-11.5%	2.1	-8.0%
CNc1ccc(C(=O)N2CCN(S(=O)(=O)c3ccc4c(c3)OCCCO4)CC2)cc1[N+](=O)[O-]	-3.7%	nt	?	-14.5	nt
CC(=O)N1c2c(cc(Br)cc2S(=O)(=O)N2CCN(c3ccccc3F)CC2)CC1C (centres undefined)	?	-14.9%	?	-67.2*	-12.7%
CCCNC(=O)[C@H]1O[C@@H]1C(=O)N[C@H](C(=O)N1CCC[C@H]1C(=O)OC)[C@@H](C)CC	-15.2%	-10.3%[60.7 µM]	nt	nt	-22.1%[60.7 µM]
CC(=O)Nc1ccc2c(c1)n(C)c(=O)n2C	17.1%	-8.0%	20.2%	119.9	-18.3%
O=C(Nc1ccc(Oc2ccc(NC(=O)Nc3ccccc3Cl)cc2)cc1)Nc1ccccc1Cl	-9.8%	-15.9%	?	-62.4*	-14.4%
SMILES	FMDV inh	VACV Venus inh	HCV inh	HCMV inh	VACV mCherry inh
Cc1cc(Cl)ccc1OCC(=O)N1CCC(c2nc3ccccc3s2)CC1	?	6.9%	nt	-16.0	-15.6%
CC(Oc1ccccc1)C(=O)Nc1nnc(S(=O)(=O)N2CCCCCC2)s1 (centres undefined)	-9.1%	-15.4%	15.9%	-69.2*!	-22.8%
CCOC(=O)N1CCN(C(=O)CCN2C(=O)/C(=C\c3ccc(OC)c(OC)c3)SC2=S)CC1	-5.9%	?	nt	-9.5	-28.4%
COc1ccccc1CCC(=O)Nc1ccc(OC)c(S(=O)(=O)N2CCCCC2)c1	-19.8%	nt	11.2µM*	-8.6	nt
O=C(c1[nH]c2ccccc2c1Sc1ccc(Cl)cc1)N1CCCCC1	81.4%	-12.0%	nt	31.5	-4.1%
CCN(C(=O)C(NS(=O)(=O)c1ccc(Br)s1)c1ccccc1)c1ccc(C)c(C)c1 (centres undefined)	-24.0%	?	nt	-64.4*	-4.1%
COc1cccc(CNC(=O)c2c(OC)cc(=O)n3c2CCN(C(=O)c2ccoc2C)CC3)c1	-4.1%	-3.8%	nt	nt	-11.2%
O=C(NCc1ccccn1)c1ccc(OC2CCN(Cc3cccs3)CC2)cc1	-3.8%	nt	3.8%	-12.7	nt
CC(NC(=O)CSc1nc2ccccc2n1C)c1ccccc1 (centres undefined)	10.8%	-1.3%	-14.9%	-2.3	-5.2%
CC1(c2ccc(Cl)cc2)NC(=O)N(CC(=O)N2CCCC2)C1=O (centres undefined)	-19.6%	nt	15.8µM*	-10.7	nt
O=C(CNC(=O)C12CC3CC(CC(C3)C1)C2)N1CCN(S(=O)(=O)c2cccs2)CC1	0.0%	-22.6%	?	?	?
CN(C)CCN1CCN(C2CN(CCc3ccccc3)S(=O)(=O)C2)CC1 (centres undefined)	-17.1%	1.2%	nt	-8.1	i
O=S(=O)(c1ccccc1Cl)N1CCCC1c1nc(-c2ccc(Cl)cc2)no1 (centres undefined)	?	nt	10µM*	-67.9*	nt
O=c1c2ccccc2c(-c2ccc(Cl)cc2)nn1-c1ccccc1	-27.6%	nt	?	-63.4*	nt
Cc1ccc(NC(=O)c2c(C)oc3ccc(O)c(CN4CCCCC4)c23)cc1	-14.9%	-4.0%	nt	-65.0*	-10.9%
COc1ccc(CNC(=O)c2cccc3c(-c4cccnc4)coc23)cc1OC	?	?	nt	-86.0*	-26.2%
NC(CSCc1cccc(Br)c1)C(=O)O (centres undefined)	7.8%	-9.0%	6.5%	-65.2*	i
Nc1n[nH]c(-c2ccccc2)n1	0.1%	nt	16.2%	12.6	nt
CCCCCCCCCCCCCCCC(O)C[N+](C)(C)CCO (centres undefined)	-14.0%	-22.7%	5.6%	?	10.6%
CCCCCCSc1ccc([C@H]2N[C@@](CC(C)C)(C(=O)OC)[C@H]3C(=O)N(C)C(=O)[C@@H]23)cc1OC	13.5%	?	7.94µM*	58.1	-9.1%
CCOC(=O)CC1COCCN1C(=O)c1cc(COc2ccc(F)cc2Cl)on1 (centres undefined)	13.7%	-9.7%	nt	22.0	-26.2%
C=Cc1ccc(C(=O)N2CCc3c(cnc(C)c3CNC(=O)c3ccc4c(c3)OCO4)C2)cc1	-4.1%	-5.8%	nt	nt	-8.7%
COc1ccccc1-c1cc2nc(-c3ccccc3)cc(N3CCN(C(=O)c4ccco4)CC3)n2n1	4.47µM*	?	nt	-100.3*	?
O=C1C(Cl)=C(Nc2ccc3cn[nH]c3c2)C(=O)c2ccccc21	20µM*	8.91µM*	3.98µM*	-99.9*	?
CN(C)c1ccc(/C=N\Nc2ccc([N+](=O)[O-])cc2[N+](=O)[O-])cc1Br	nt	-7.2%	nt	nt	24.9%
CCC(=O)Nc1nnc(SCC(=O)NCC2CCCO2)s1 (centres undefined)	-13.0%	-20.9%	3.55µM*	9.4	-17.1%
CCCCS(=O)(=O)/C=C\C=C/S(=O)(=O)CCCC	?	11.2µM*	2.51µM*	nt	nt
CC(=O)N1CCOc2cc(S(=O)(=O)NCc3ccccc3Cl)c(C)cc21	80.5%	-15.5%	nt	-27.5	-1.6%

Assay outcomes from PubChem BioAssay.
